# CHT allo act = CHT positive allosteric modulators, primary screen, cell-based, membrane potential dye, choline EC20. hit rate 0.49% among 310,000. High affinity choline transporter 1 (Homo sapiens), Q9GZV3. CHT-expressing cells; active compounds read high; LV-AA mutant CHT in HEK293 cells. AID 488977, 2010. B-score at 10 µM;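 active = initial fluorescence not abnormally high and integrated response B-score, plate-corrected, over 3 SD above library mean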
# ANO1 block = TMEM16A chloride channel inhibitors, primary screen, cell-based, HTS; Anoctamin-1 (Mus musculus), Q8BHY3; HEK293 TMEM16A/YFP iodide influx fluorescence, ionomycin; normalized B-score (activity score, 25-100; higher = stronger inhibition) at 10 µM; hit rate 1.2% among 310,000;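 active = ratio plate-corrected score three or more library SD toward inhibition, starting fluorescence score within five deviations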;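 note: score derived from kinetic fluorescence span divided by baseline fluorescence per well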
# TMEM16A act = TMEM16A chloride channel activators or potentiators, primary screen, cell-based, HTS. HEK293 TMEM16A/YFP-H148Q/I152L, iodide quench fluorescence; active compounds read low. hit rate 0.3% among 340,000. AID 623877, 2012. B-score at 10 µM. Anoctamin-1 (Mus musculus), Q8BHY3;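 active = fluorescence-ratio B-score plate-corrected deviation score at least 3 library SD below zero, with starting fluorescence score within 5 deviations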;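 note: channel opened by trigger with iodide after compound preincubation; score built on the fluorescence ratio of max minus min over baseline; more negative score means more quench and so TMEM16A activation or potentiation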
# PKA-R2B activ = activators of PKA-R2B holoenzyme, primary screen, biochemical, fluorescence polarization, Cy5-IP20, human | cAMP-dependent protein kinase catalytic subunit beta (Homo sapiens) + cAMP-dependent … | PKA-R2B holoenzyme dissociation; R2B truncated from residue 108, S112A mutant; 0% DMSO only, 100% 113 µM cGMP | activation, % at 11.4 µM | hit rate 0.079% among 340,000;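 active = activation above a cutoff set at the mean over all compounds plus 3 SD, cut at about 18% in these data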;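 note: higher means more holoenzyme dissociation and a rise in polarization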
# Target sequence (P31323 whole entry, looked up, other chains not shown, the tested form may be a part): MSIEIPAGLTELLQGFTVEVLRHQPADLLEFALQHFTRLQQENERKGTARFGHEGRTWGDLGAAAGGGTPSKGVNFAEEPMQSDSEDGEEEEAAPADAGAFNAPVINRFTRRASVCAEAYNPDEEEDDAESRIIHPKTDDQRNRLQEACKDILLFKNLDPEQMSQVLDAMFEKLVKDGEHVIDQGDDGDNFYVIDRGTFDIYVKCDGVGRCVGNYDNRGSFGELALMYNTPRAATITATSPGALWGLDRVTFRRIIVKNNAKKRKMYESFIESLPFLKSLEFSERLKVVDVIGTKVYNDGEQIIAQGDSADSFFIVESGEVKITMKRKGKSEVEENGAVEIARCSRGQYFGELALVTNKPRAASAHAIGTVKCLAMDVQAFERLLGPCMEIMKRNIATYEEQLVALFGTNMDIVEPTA
# CHT inh = inhibitors of human choline transporter CHT. hit rate 0.86% among 310,000. High affinity choline transporter 1 (Homo sapiens), Q9GZV3. CHT-expressing cells, membrane potential dye, choline response; active compounds read low. AID 488975, 2010. B-score at 10 µM;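 active = B-score over 3 SD under the library average, and starting fluorescence ratio not unusually high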;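 note: choline stimulus applied at its EC90 after an EC20 pre-addition; B-score computed on integrated fluorescence ratio after choline addition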
# PKA-R1A act = activators of PKA-R1A holoenzyme, primary screen, biochemical, fluorescence polarization, Cy5-IP20, bovine R1A, mouse PKAc; PKA-R1A dissociation; scaled: DMSO 0%, 113 µM cGMP 100%; activation, % at 11.4 µM; AID 504707, 2011; cAMP-dependent protein kinase type I-alpha regulatory subunit (Bos taurus) + …; hit rate 0.083% among 340,000;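 active = percent activation above the mean of all tested compounds plus 3 SD, cut at about 19% in these data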;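 note: higher means more PKAc released from R1A so a rise in polarization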
# CHT block conf = CHT inhibitors, confirmation, cell-based, membrane potential dye, duplicate; shares compounds with CHT inh; AID 493221, 2011; hit rate 70% among 2,400; CHT activity remaining % of control (active compounds read low), % at 10 µM; CHT-expressing cells, choline membrane potential dye; LV-to-AA substituted CHT, HEK293 cells;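 active = choline transporter activity left, mean of duplicates at 10 µM, below buffer-only control mean minus 3 SD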;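 note: depolarization triggered by choline at its EC90 following an EC20 pre-addition; 0% = hemicholinium-3 full block and 100% = buffer-only control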
# HEK293 MPD ctr = membrane potential effects in parental HEK293, counter-screen for CHT inhibitor project, cell-based, membrane potential dye. membrane potential ratio readout (active if shifted either direction beyond buffer ±3SD; no single direction) at 10 µM. hit rate 4% among 2,400. choline response; active = decrease or increase beyond buffer ±3SD. shares compounds with CHT inh. AID 493222, 2011;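 note: parental cells lack the transporter so any hit is non-specific; ratio is peak minus trough fluorescence over baseline after EC90 choline challenge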
# An asterisk follows results filed as active; i = inactive; · = no result shown. A selection: hits, their analogues and other compounds. The true share with any hit is near 2.5%.
SMILES,CHT allo act,ANO1 block,TMEM16A act,PKA-R2B activ,CHT inh,PKA-R1A act,CHT block conf,HEK293 MPD ctr
COC(=O)/C(=N\OCc1ccc(C#N)cc1)c1c(C)nn(C)c1C,i,i,i,-0.6,i,1.2,·,·
c1ncn(C23CC4CC(CC(C4)C2)C3)n1,i,i,i,5.1,i,-0.5,·,·
Cc1ccc(CNC(=O)c2ccc(N3CCCC3=O)cc2)cc1,i,i,i,-7.2,i,-9.1,·,·
CCOc1cc(/C=C2/C(=O)ON=C2C)ccc1O,i,i,i,4.1,i,11.4,·,·
CC(C)(C)OC(=O)NCCc1nnc(SCC(=O)Nc2cccc(Cl)c2)o1,i,i,i,-7.7,i,5.0,·,·
Cn1c(CN2CCCC2)c(C#N)c2ccccc21,i,i,i,-6.3,-4.97*,-1.3,70.6%*,i
COc1ccc(N2CCN(C(=O)C(Cc3ccccc3)NC(=O)c3ccccc3)CC2)cc1 (centres undefined),·,·,·,-3.6,·,-9.8,·,·
O=C(CN1C(=O)c2ccccc2C1=O)NC1CCC(O)CC1 (centres undefined),·,·,i,-3.4,·,5.7,·,·
CC(C)(C)OC(=O)NCCCCCc1nnc(SCC(=O)Nc2cccc(Cl)c2)o1,i,100*,i,-1.8,-5.63*,-1.9,i,i
COc1cc(OC)cc(C(=O)N[C@H](C(=O)Nc2c(C)n(C)n(-c3ccccc3)c2=O)C(C)C)c1,·,·,i,-12.2,·,-12.6,·,·
CCN1CCn2c3c(c4cc(Cl)ccc42)CCCC31 (centres undefined),i,i,i,-9.5,-5.76*,-0.3,70.2%*,i
NC(=O)c1nc[nH]c1C(=O)Nc1cccc(C(F)(F)F)c1,·,·,i,1.4,·,2.3,·,·
CCOC(=O)C(=CNc1ccc2c(c1)nnn2-c1ccc(Cl)cc1)C(=O)OCC,i,i,i,6.0,i,15.4,·,·
COc1cccc(CN(C)C(=O)c2[nH]c(C)c(C(C)=O)c2C)c1OC,i,i,i,6.3,i,0.2,·,·
Cc1nc(-c2ccc(S(=O)(=O)N3CCCN(CCc4ccccc4)CC3)s2)cs1,i,i,i,·,-5.36*,·,i,i
Cc1ccc(C(=O)c2ccccc2C(=O)OCC(=O)N2C(C)CCCC2C)cc1 (centres undefined),·,·,i,2.5,·,5.5,·,·
O=C(CSc1ncnc2scc(-c3ccccc3)c12)NC1CCS(=O)(=O)C1 (centres undefined),i,i,i,-7.6,-6.16*,-7.4,i,i
CCOC(=O)CSc1nnc(CNc2ccccc2Cl)n1-c1ccccc1,i,i,i,-8.9,-5.34*,-2.2,i,i
O=C(Nc1ccc(F)cc1)N1CCN(CCc2ccccc2)CC1,i,i,i,-5.3,-5.4*,-10.8,68.8%*,i
Cc1onc(-c2ccccc2)c1C(=O)OCC(=O)N(C)c1ccccc1,·,·,i,0.9,·,8.3,·,·
COc1ccc(CNc2ncc(-c3ccc(F)cc3)n2C)c2ccccc12,i,i,i,-8.3,i,10.9,·,·
CCCCn1c(N)c(N(CCOC)C(=O)c2cc(-c3ccccc3Cl)nc3ccccc23)c(=O)[nH]c1=O,i,i,i,-16.4,i,-10.0,·,·
Oc1ccc(Cl)cc1CNC1CCCCC1,·,·,i,-7.8,·,-8.8,·,·
N#Cc1c(N)nc(SCc2ccccn2)c(C#N)c1-c1cccs1,i,i,i,-2.5,-7.3*,5.0,49.3%*,i
O=C(O)/C(=C\c1ccc(-c2ccccc2[N+](=O)[O-])o1)c1ccccc1,i,i,i,-0.3,-5.6*,-10.3,i,i
SMILES,CHT allo act,ANO1 block,TMEM16A act,PKA-R2B activ,CHT inh,PKA-R1A act,CHT block conf,HEK293 MPD ctr
Cc1ccc(-n2[nH]c(C)c(/C=N/Nc3ccc([N+](=O)[O-])cc3[N+](=O)[O-])c2=O)cc1C,i,25*,i,-2.8,-8.38*,-17.0,35.5%*,i
CSc1ccccc1NC(=O)CN(C)C(=O)c1ccc(-n2cccn2)cc1,·,·,i,-8.8,·,-6.5,·,·
COc1ccc([N+](=O)[O-])c(OC)c1C(=O)NC(=O)Nc1c(F)cc(F)cc1F,i,i,i,1.6,i,2.1,·,·
CC(C)(C)OC(=O)NCCc1nnc(SCc2ccc(Cl)cc2)o1,i,i,i,4.3,-6.15*,8.2,65.2%*,i
Cc1ccccc1NC(=O)c1cccc(S(=O)(=O)Oc2ccc([N+](=O)[O-])cc2)c1,i,i,i,3.8,-5.72*,-11.9,i,i
Cc1cccc(NC(=O)/C(C#N)=C\c2ccc(C(=O)O)cc2)c1,i,i,i,-1.9,-6.62*,9.3,i,i
CCN(C(=O)c1cc2c(=O)n3ccccc3nc2n1CCCOC)C1CCCCC1,i,i,i,-6.9,-4.99*,-6.2,44.8%*,i
COc1cccc(-c2nnc(SCC(=O)NC3CCS(=O)(=O)C3)n2C)c1 (centres undefined),·,·,i,-4.3,·,-3.1,·,·
O=C(/C=C/c1cccc(Cl)c1)N1CCC(Cc2ccccc2)CC1,i,i,i,-4.7,i,-0.6,·,·
Cc1cc(C)cc(CC(Cc2nc3ccccc3[nH]2)c2nc3ccccc3[nH]2)c1 (centres undefined),i,i,i,6.7,-8.66*,-3.1,54.1%*,i
CN(Cc1nc(-c2cccnc2)no1)S(=O)(=O)c1ccc(Br)cc1,i,i,i,5.9,-5.66*,-9.1,61.9%*,i
CC(c1ccccn1)N(CCN(C)C)C(=S)Nc1cccc(F)c1 (centres undefined),i,i,i,0.0,i,-6.2,·,·
COc1cc(NC(=O)c2csc(-c3ccncc3)n2)cc(C(=O)Nc2cccc(C(F)(F)F)c2)c1,i,i,i,1.6,-8.59*,3.8,25.8%*,i

# Compound activity: PubChem, several laboratories
